Data from PubChem BioAssay AID651658 (Broad Institute, 2012).
About 5,100 (1.5%) of roughly 340,000 compounds were called active. Only a selection was taken, and actives are over-represented in it overall. A number with no mark means an inactive call.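 How the source made its calls: active means mean Tm shift, scaled 0 neutral to 100 positive control, at about 1.3% or above, every replicate too (limit read from the data); inconclusive means no clear call, values can overlap the other calls; inactive means the rest.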

Target: Fibroblast growth factor 22 (Homo sapiens) (UniProt Q9HCT0)
Experiment: FGF22 ligand-induced thermal stabilization – biophysical, thermal shift, single point, FGF22 synaptogenesis inhibitor project, primary screen (AID 651658)
Details: recombinant FGF22 thermal shift, SYPRO orange fluorescence; at 9.99 µM; active compounds read high; percent of sucrose octasulfate shift, DMSO zero

Fibroblast growth factor 22 (Homo sapiens), sequence (Q9HCT0 whole entry, looked up): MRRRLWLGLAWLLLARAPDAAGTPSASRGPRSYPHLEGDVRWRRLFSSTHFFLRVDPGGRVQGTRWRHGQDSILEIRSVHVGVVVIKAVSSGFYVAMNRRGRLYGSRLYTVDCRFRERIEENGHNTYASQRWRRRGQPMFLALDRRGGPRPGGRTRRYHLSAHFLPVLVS

Compound | activity (Tm shift, normalised)
O=C(CSc1nn(-c2ccc(F)cc2)c(=S)s1)NC1CCS(=O)(=O)C1 (configuration not stated) | 0.458%
CCc1nc2ccccc2c(C(=O)NCc2ccc(OC)cc2)c1C | 43.4% (active)
COCCNC(=O)C[C@H]1C=C[C@@H](NS(=O)(=O)c2ccc(C)cc2)[C@@H](CO)O1 | -0.463%
O=C(C1CCOCC1)N1CC2(C1)[C@H](c1ccccc1)[C@H](CO)N2Cc1ccc(Cl)cc1 | -0.232%
CCCN1C[C@H](C)[C@@H](OC)CN(C)C(=O)c2cc(NS(=O)(=O)CC)ccc2OC[C@H]1C | -0.257%
CO[C@H](CN(C)C(=O)c1ccc2c(c1)OCO2)[C@H](C)CN([C@@H](C)CO)S(=O)(=O)c1ccc(Cl)cc1 | 0.025%
COc1cc(C=NNC(=O)c2cccnc2)ccc1OC(=O)c1ccccc1F | -0.02%
O=C(C[C@H]1CC[C@@H]2[C@H](COC[C@@H](O)CN2C(=O)Nc2ccc(C(F)(F)F)cc2)O1)NCCc1ccncc1 | -0.088%
COc1ccc(NC(=O)N(C)C[C@H]2Oc3cc(-c4ccncc4)ccc3S(=O)(=O)N([C@H](C)CO)C[C@H]2C)cc1 | 0.949%
CCOc1ccc(S(=O)(=O)NCCC(=O)N2CCCCCCC2)cc1 | 0.162%
NS(=O)(=O)c1ccc(NC(=O)COC(=O)c2c3c(nc4ccccc24)/C(=C\c2ccc4c(c2)OCO4)CCC3)cc1 | -0.081%
COCC(=O)N1[C@@H](CO)[C@H](c2ccccc2)C12CN(C(=O)NC1CCCCC1)C2 | 0.045%
OC[C@H]1[C@H](c2ccc(-c3cccnc3)cc2)[C@H]2CN(Cc3ccccn3)CCCCN21 | 1.51% (active)
Nc1nonc1-n1nnc(C(=O)N/N=C/C2CCCCC2)c1-c1ccccc1 | 0.34%
C[C@@H]1CN([C@@H](C)CO)S(=O)(=O)c2ccc(-c3ccncc3)cc2O[C@@H]1CN(C)C(=O)Nc1ccc(F)cc1 | 1.27% (active)
Cc1ccccc1S(=O)(=O)N1C[C@@H]2N[C@H](C1)C2c1ccc(-c2cccc(C(=O)N(C)C)c2)cc1 (some centres not stated) | 0.138%
Cc1ccc(S(=O)(=O)N(C)C[C@@H]2Oc3ccc(NC(=O)C4CCCCC4)cc3CC(=O)N([C@@H](C)CO)C[C@H]2C)cc1 | -0.112%
C[C@H](CO)N1C[C@H](C)[C@@H](CN(C)S(=O)(=O)c2cn(C)cn2)Oc2ccc(N(C)C)cc2CC1=O | 0.089%
CO[C@H]1CC[C@H]2CCN(C)C(=O)C[C@@H](c3ccccc3)CN(C)C(=O)c3cccc(C#N)c3OC[C@@H]1O2 | 0.156%
C[C@H]1CN([C@@H](C)CO)C(=O)c2cc(N(C)C)ccc2O[C@@H]1CN(C)Cc1ccccc1 | 0.118%
Cc1cc(C)cc(OCC(=O)NNC(=O)CCN2C(=O)c3ccccc3C2=O)c1 | 43.2% (active)
CN1C(=O)c2cc(NC(=O)c3cccc(F)c3)ccc2OC[C@@H]2O[C@H](CC(=O)N3CCc4ccccc4C3)CC[C@@H]21 | 1.53% (active)
Cc1ccc(NNC(=O)c2cccs2)cc1Cl | -0.036%
CN1C(=O)c2cc(NC(=O)c3ccc4c(c3)OCO4)ccc2OC[C@@H]2O[C@H](CC(=O)O)CC[C@H]21 | 0.218%
CCC(=O)N1[C@@H](CO)[C@@H]2c3ccccc3N(C(=O)c3cnccn3)C[C@@H]21 | -0.28%
Cc1ccc(S(=O)(=O)Nc2ccc3c(c2)C(=O)N([C@H](C)CO)C[C@H](C)[C@@H](CN(C)C(=O)NC(C)C)OCCCC[C@@H](C)O3)cc1 | 0.879%

Compound | activity (Tm shift, normalised)
C[C@H]1CN([C@@H](C)CO)S(=O)(=O)c2ccc(C#Cc3cccnc3)cc2O[C@H]1CN(C)C(=O)CN(C)C | -0.747%
CC(C)NC(=O)N1[C@H](CO)[C@H](c2ccccc2)C12CN(C(=O)Cc1ccccc1)C2 | -0.087%
Cc1ccc(S(=O)(=O)Nc2ccc3c(c2)C(=O)N(C)[C@@H]2CC[C@@H](CC(=O)O)O[C@H]2CO3)cc1 | -0.106%
Cc1cc(C)n(-c2ccc(C(=O)O)cc2[N+](=O)[O-])n1 | 43.1% (active)
C[C@H](CO)N1C[C@H](C)[C@H](CN(C)Cc2ccncc2)Oc2ncc(C#CCC3CCCCC3)cc2C1=O | -0.367%
COc1ccc(CC2(CO)CCN(Cc3cnn(C)c3)CC2)cc1 | 0.198%
O=C(CSc1nnc(-c2ccncc2)o1)Nc1cccc(Cl)c1 | 0.107%
Cc1ccc(C(=O)NNC(=O)c2ccc3c(c2)OCCO3)cc1 | -0.233%
COc1ccc(C[C@@H]2CCc3cnnn3COC[C@H](c3ccccc3)NC2=O)cc1 | 0.006%
CCCC(=O)Nc1ccc2c(c1)OC[C@H](C)N(Cc1ccc(F)cc1)C[C@H](C)[C@H](OC)CN(C)C2=O | -0.11%
O=S(=O)(ON(c1ccccc1)S(=O)(=O)c1ccccc1)c1ccccc1 | 1.68% (active)
Cn1cc(-c2ccccc2)cc(C#N)c1=O | 0.065%
CN(C)C(=O)C[C@@H]1CC[C@H]2[C@@H](COC[C@H](O)CN2C(=O)c2ccncc2)O1 | -0.192%
CCC1([N+](=O)[O-])COC(c2ccc(C)cc2)OC1 (configuration not stated) | 43.3% (active)
Cc1ccc(C(=O)NNC(=O)CSc2nnc3ccccn23)cc1 | -0.076%
CCC(=O)Nc1ccc(C(=O)N2CCN(C(=O)c3ccco3)CC2)cc1 | 44.4% (active)
Cc1ccc(NC(=O)C(c2ccccc2)N2CCN(C(=O)c3ccco3)CC2)cc1 (configuration not stated) | -0.162%
CCC(=O)N1C[C@@H](C)[C@H](OC)CN(C)C(=O)c2ccc(NC(=O)c3ccc(F)cc3)cc2OC[C@@H]1C | -0.101%
CCCOc1ccc(-c2c(C(=O)N/N=C/c3ccco3)nnn2-c2nonc2N)cc1 | -0.098%
CCN(CC)S(=O)(=O)c1ccc(Cl)c(C(=O)NC(C)C(c2cccs2)N2CCCC2)c1 (configuration not stated) | 43.4% (active)
O=C(Nc1cccc(Cl)c1)c1cncn1-c1ccc(F)cc1 | 0.242%
Cn1c(CCN2CCN(c3ccccn3)CC2)nc2cc(NS(=O)(=O)c3ccc(F)cc3)ccc21 | -0.195%
O=C(Nc1ccc(Cl)cc1)C1c2cccc[n+]2CC(=O)N1Cc1ccc2c(c1)OCO2 (configuration not stated) | -0.124%
C[C@@H]1CN([C@H](C)CO)C(=O)Cc2cc(NS(=O)(=O)c3cccs3)ccc2O[C@@H]1CN(C)C(=O)Nc1ccc(F)cc1 | 0.051%
CC(C)=CCc1ccc(O)c(=O)cc1C(C)C | 43.3% (active)
Cc1nn(Cc2ccccc2)c(C)c1C(=O)NCCN1C(=O)S/C(=C\c2ccc(F)cc2)C1=O | 0.11%

Compound | activity (Tm shift, normalised)
O=C(CN1C(=O)NC2(CCCCCC2)C1=O)NCc1ccc(F)cc1 | 0.013%
O=C(c1ccncc1)N1C[C@H]2[C@@H](c3ccccc31)[C@H](CO)N2C(=O)Nc1ccc(F)cc1 | -0.662%
O=C(CSc1ccccc1F)NC1CCS(=O)(=O)C1 (configuration not stated) | 43% (active)
COc1ccccc1C(=O)Nn1c(-c2cccs2)nc2ccccc2c1=O | 43.8% (active)
O=C(NN1C(=O)C2C3C=CC(O3)C2C1=O)c1ccncc1 (configuration not stated) | 0.125%
CC1CCN(S(=O)(=O)c2ccc3c(c2)n(C)c(=O)n3C)CC1 | 0.113%
C[C@H](NC(=O)C[C@H]1CC[C@H]2[C@@H](COC[C@H](O)CN2C(=O)Nc2cccc(Cl)c2)O1)c1ccccc1 | 0.797%
C[C@@H]1CN([C@H](C)CO)S(=O)(=O)c2ccc(-c3ccncc3)cc2O[C@@H]1CN(C)C(=O)Nc1ccc(C(F)(F)F)cc1 | 1.48% (active)
CCN(c1ccccc1)S(=O)(=O)c1ccc(N)cc1 | -0.161%
CC(CNC(=O)Cn1cnc2c(OCc3ccccc3)ncnc21)c1ccccc1 (configuration not stated) | -0.208%
COc1cccc(-c2ccc([C@@H]3[C@@H](C#N)N(C(=O)c4ccccn4)[C@H]3CO)cc2)c1 | -0.024%
COc1ccccc1C(=O)c1ccccc1C(=O)c1ccccc1 | 43.7% (active)
CC(C)(C)C(=O)NCCCNc1ccc([N+](=O)[O-])cc1 | 43.5% (active)
CCc1noc(C)c1C(=O)OCC(=O)c1ccc(NC(=O)CC(C)C)cc1 | -0.332%
CCCC(=O)Nc1ccc2c(c1)C(=O)N(C)C[C@H](OC)[C@H](C)CN(C(=O)c1ccccn1)[C@H](C)CO2 | -0.212%
Cc1ccc(S(=O)(=O)N[C@H]2CCC[C@@H]2O)cc1 | -0.275%
C[C@H](CO)N1C[C@H](C)[C@H](CN(C)S(=O)(=O)c2ccccc2C#N)OCc2cn(nn2)CCCC1=O | -0.183%
COc1ccc(C(=O)COC(=O)COc2ccc(C)c(C)c2)cc1 | 0.002%
C[C@H]1CN([C@@H](C)CO)C(=O)c2cc(-c3cccnc3)cnc2O[C@@H]1CN(C)C(=O)C1CC1 | 0.138%
CO[C@H]1CN(C)C(=O)c2cc(NS(=O)(=O)c3ccccc3)ccc2OC[C@H](C)NC[C@@H]1C | -0.185%
O=C(CN1CCOCC1)NC[C@@H]1N[C@@H](CO)[C@@H]1c1ccc(-c2ccccc2)cc1 | 0.456%
C[C@H]1CN([C@@H](C)CO)S(=O)(=O)c2ccc(-c3cccnc3)cc2O[C@H]1CN(C)C(=O)C1CCCCC1 | 0.041%
COc1ccc2c3c([nH]c2c1)[C@H](CO)N(Cc1ccccc1Cl)CC31CN(C(=O)C2CC2)C1 | 0.006%
COCC#Cc1ccc2c(c1)O[C@H](CN(C)CC1CC1)[C@H](C)CN([C@H](C)CO)S2(=O)=O | 0.379%
CC1CN(C(=O)c2cccc(NS(=O)(=O)c3ccc(Br)cc3)c2)CC(C)O1 (configuration not stated) | 0.103%
